In PMC11574364 one finds binding signal data, which are given here for 6 sequences.

Among the targets are RBMY1C (Homo sapiens, UniProt P0DJD4); THOC4 (Homo sapiens, UniProt Q86V81); ASCC1 (Homo sapiens, UniProt Q8N9N2).
Common to all, as to assay: protein domain microarray probed with biotinylated miRNA; Domain array: 20 mM Tris-HCl pH 7.4, 200 mM KCl, 0.2 mM EDTA, 0.05% NP40, 2 ug/ul heparin, overnight 4 C. ORF array: PBS pH 7.0 with RNase inhibitor, 100 ng RNA; high values mean tight binding
Conditions in all cases: ssRNA

A further assay has as its target T1, RBM12(3) (Homo sapiens, UniProt Q9NTZ6).
T1 sequence: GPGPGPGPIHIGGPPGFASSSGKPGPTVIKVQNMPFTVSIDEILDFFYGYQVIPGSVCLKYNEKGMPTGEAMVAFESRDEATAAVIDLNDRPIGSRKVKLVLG

A further assay deals with T2, RBM41 (Homo sapiens, UniProt Q96IZ5).
T2 sequence: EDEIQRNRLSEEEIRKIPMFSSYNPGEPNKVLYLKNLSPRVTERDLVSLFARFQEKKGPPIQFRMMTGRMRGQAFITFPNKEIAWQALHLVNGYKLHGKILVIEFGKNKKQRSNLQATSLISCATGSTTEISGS

For the next assay, the target named is T3, RBM15 (Homo sapiens, UniProt Q96T37).
T3 sequence: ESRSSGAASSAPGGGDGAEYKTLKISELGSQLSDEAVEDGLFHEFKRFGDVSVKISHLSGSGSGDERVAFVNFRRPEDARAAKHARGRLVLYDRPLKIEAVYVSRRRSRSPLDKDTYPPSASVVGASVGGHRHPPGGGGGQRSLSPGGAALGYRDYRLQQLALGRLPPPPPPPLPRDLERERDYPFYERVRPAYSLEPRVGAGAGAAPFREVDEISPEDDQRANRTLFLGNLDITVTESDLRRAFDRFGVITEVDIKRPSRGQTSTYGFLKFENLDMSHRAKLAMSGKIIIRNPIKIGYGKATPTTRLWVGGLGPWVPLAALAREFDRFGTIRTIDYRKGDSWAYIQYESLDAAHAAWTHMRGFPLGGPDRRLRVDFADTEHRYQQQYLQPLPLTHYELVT

A further assay concerns the target T4, TDRKH(1-2) (Homo sapiens, UniProt Q9Y2W6).
T4 sequence: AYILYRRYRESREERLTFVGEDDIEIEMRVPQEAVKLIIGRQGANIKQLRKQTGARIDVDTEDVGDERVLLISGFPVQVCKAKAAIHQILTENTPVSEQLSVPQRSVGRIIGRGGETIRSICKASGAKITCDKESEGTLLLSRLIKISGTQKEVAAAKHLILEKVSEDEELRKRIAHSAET

The target in another assay is T5, RBMS1 (Homo sapiens, UniProt P29558).
T5 sequence: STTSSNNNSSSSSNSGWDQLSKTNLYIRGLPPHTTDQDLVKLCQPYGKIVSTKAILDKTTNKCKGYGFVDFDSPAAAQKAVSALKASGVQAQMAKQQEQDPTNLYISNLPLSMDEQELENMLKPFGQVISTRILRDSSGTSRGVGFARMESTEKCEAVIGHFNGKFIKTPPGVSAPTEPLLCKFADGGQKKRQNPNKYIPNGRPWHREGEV

A further assay deals with T6, RBM15B (Homo sapiens, UniProt Q8NDT2).
T6 sequence: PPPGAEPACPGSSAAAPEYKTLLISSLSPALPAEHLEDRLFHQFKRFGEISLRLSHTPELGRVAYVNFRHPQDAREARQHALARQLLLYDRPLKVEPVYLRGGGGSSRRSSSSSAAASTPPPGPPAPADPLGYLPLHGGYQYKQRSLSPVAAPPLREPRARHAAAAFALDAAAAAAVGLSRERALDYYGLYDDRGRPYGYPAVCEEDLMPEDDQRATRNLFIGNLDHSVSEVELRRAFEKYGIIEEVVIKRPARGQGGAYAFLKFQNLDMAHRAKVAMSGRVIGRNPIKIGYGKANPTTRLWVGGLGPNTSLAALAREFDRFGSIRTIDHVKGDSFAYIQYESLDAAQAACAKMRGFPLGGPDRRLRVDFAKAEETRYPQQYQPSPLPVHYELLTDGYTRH

A further assay has as its target T7, SF1 (Homo sapiens, UniProt Q15637).
T7 sequence: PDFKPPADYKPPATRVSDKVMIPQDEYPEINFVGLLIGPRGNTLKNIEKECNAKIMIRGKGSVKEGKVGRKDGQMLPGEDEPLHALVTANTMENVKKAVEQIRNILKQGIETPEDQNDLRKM

Chain of RBMY1C (P0DJD4 1-110): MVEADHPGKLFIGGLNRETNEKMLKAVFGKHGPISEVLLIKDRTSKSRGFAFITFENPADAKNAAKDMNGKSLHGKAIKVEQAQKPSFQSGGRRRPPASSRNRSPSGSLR
Chain of ASCC1 (Q8N9N2 79-168): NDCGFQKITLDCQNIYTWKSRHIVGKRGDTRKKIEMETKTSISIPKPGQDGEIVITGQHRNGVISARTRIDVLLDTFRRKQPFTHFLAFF

For the sequence CAGUGCAAUGAUGAAAGGGCAU, the binding signal came out at 27.1 ± 4.43 fluorescence intensity with RBM12(3); 284 ± 7.83 fluorescence intensity in the assay with RBM41; 315.16 ± 0.212 fluorescence intensity in the assay with RBM15; 40.4 ± 7.05 fluorescence intensity in the assay with TDRKH(1-2); 166 ± 3.01 fluorescence intensity in the assay with RBMS1; 128 ± 12.3 fluorescence intensity with RBM15B. Besides, the binding signal with RBMY1C was 1150 ± 31.6 fluorescence intensity; with SF1 it was 107.4 ± 0.728 fluorescence intensity; with THOC4, 40.5 ± 0.424 fluorescence intensity.
UGAGGUAGUAGGUUGUGUGGUU: the binding signal with RBM12(3) worked out at 44.9 ± 5.61 fluorescence intensity; with RBM41, 435 ± 24.3 fluorescence intensity; with RBM15, 501 ± 99.1 fluorescence intensity; with ASCC1, 45.53 ± 0.0141 fluorescence intensity; with TDRKH(1-2) it was 93.1 ± 19.1 fluorescence intensity; with RBMS1, 341 ± 18.8 fluorescence intensity. Besides, the binding signal in the assay with RBM15B is 268 ± 141 fluorescence intensity; with RBMY1C, 1360 ± 26.2 fluorescence intensity; in the assay with SF1 it was 24.25 ± 0.205 fluorescence intensity; in the assay with THOC4, 133 ± 30 fluorescence intensity.
Turning to UGAGGUAGUAGGUUGUAUAGUU, the binding signal worked out at 45.9 ± 18.9 fluorescence intensity with RBM41; 82.1 ± 15.2 fluorescence intensity with RBM15; 78.2 ± 3.38 fluorescence intensity in the assay with RBMS1; 42.7 ± 8.55 fluorescence intensity with RBM15B; 643 ± 42.4 fluorescence intensity with RBMY1C.
With AGAGGUAGUAGGUUGCAUAGUU, the binding signal in the assay with RBM12(3) is 26.4 ± 4.72 fluorescence intensity; with RBM41, 818 ± 64.1 fluorescence intensity; with RBM15 it was 525 ± 1.24 fluorescence intensity; with ASCC1, 24.9 ± 3.57 fluorescence intensity; with TDRKH(1-2), 29.6 ± 0.502 fluorescence intensity; with RBMS1 it was 365.1 ± 1.24 fluorescence intensity. Further, the binding signal in the assay with RBM15B is 242 ± 10.9 fluorescence intensity; with RBMY1C, 1860 ± 11.9 fluorescence intensity; with THOC4, 49.2 ± 7.5 fluorescence intensity.
As to UGAGGUAGUAGGUUGUAUGGUU, the binding signal was determined as 35.9 ± 0.728 fluorescence intensity with RBM12(3); 350 ± 12.9 fluorescence intensity with RBM41; 537 ± 29.7 fluorescence intensity with RBM15; 22.5 ± 1.64 fluorescence intensity in the assay with ASCC1; 45.7 ± 2.46 fluorescence intensity with TDRKH(1-2); 316 ± 53.1 fluorescence intensity with RBMS1. Also, the binding signal was found to be 309 ± 16.6 fluorescence intensity in the assay with RBM15B, 1200 ± 27.5 fluorescence intensity with RBMY1C, 24.7 ± 4.35 fluorescence intensity in the assay with SF1 and 91.8 ± 21.8 fluorescence intensity with THOC4.
With UAGCUUAUCAGACUGAUGUUGA, the binding signal with RBM15 stood at 134 ± 18.6 fluorescence intensity; with RBMS1, 29.7 ± 0.537 fluorescence intensity; with RBM15B it was 30.7 ± 4.65 fluorescence intensity; with RBMY1C, 371 ± 23 fluorescence intensity.
